In PubChem BioAssay:
Calls of active or inactive are those of the source. Unless noted, how the calls were made is not given here.

Columns and labels:
[1] = resazurin metabolic signal in HepG2 cells – cell-based, resazurin fluorescence, 24 h, PK04 Diversity Set, profiling panel (AID 1172); details: HepG2 viability, higher = more signal
[2] = budding yeast growth changes without added modifier – OD600, strain BY4716, 24 h, basal condition, primary screen (AID 1173); details: S. cerevisiae BY4716 growth, OD600, 24 h; higher = more signal, called active from +8 up or from −8 down
[3] = viability profiling in MM1S myeloma cells – cell-based, resazurin fluorescence, basal, 24 h, PK04 Diversity Set, profiling panel (AID 1174); details: higher = more signal, called active from +8 up or from −8 down;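 further: MM1S multiple myeloma cell line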
[4] = target: Dihydroorotate dehydrogenase (quinone), mitochondrial (Plasmodium falciparum (isolate 3D7)) (UniProt Q08210); test: inhibition of P. falciparum DHODH – biochemical, C-terminal His tag, absorbance 600 nm, primary screen (AID 1175); details: PfDHODH enzyme, DCIP absorbance 600 nm; higher = more signal, called active from +8 up or from −8 down;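 further: recombinant parasite enzyme with a five histidine tag at its C terminus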
[5] = inhibition of PAO1 biofilm formation – strain PAO1, LB-PBS medium, absorbance 600 nm, primary screen (AID 1176); details: P. aeruginosa PAO1 growth/biofilm, A600, 12 h; higher = more signal
[6] = growth modulation of vineyard yeast isolate – strain RM11-1a, OD600, basal, 24 h, primary screen (AID 1177);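 further: cultures grown under basal conditions with no added stressor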; details: S. cerevisiae RM11-1a growth, OD600, 24 h; higher = more signal, called active from +8 up or from −8 down
[7] = growth of efflux-deficient E. coli DRC39 – strain DRC39, OD650, 24 h, E. coli filamentation inducers, primary screen (AID 1178);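 further: growth measured as culture turbidity by optical density at 650 nm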; details: E. coli DRC39 acrAB, higher = more signal, called active from +8 up or from −8 down
[8] = growth of efflux-deficient E. coli DRC39 – strain DRC39, OD650, 48 h, E. coli filamentation inducers, primary screen (AID 1179);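 further: screen aims at cell division blockers that make cells filament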; details: E. coli DRC39 delta-acrAB growth, higher = more signal, called active from +8 up or from −8 down
[9] = viability profiling in RPMI8226 myeloma cells – cell-based, resazurin fluorescence, basal, 24 h, PK04 Diversity Set, profiling panel (AID 1180); details: higher = more signal;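 further: RPMI8826 multiple myeloma cell line at 5000 cells per well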
[10] = target: E3 ubiquitin-protein ligase XIAP (Homo sapiens) (UniProt P98170); test: small molecules binding XIAP protein – biophysical, small-molecule microarray, fluorescence 635 nm, primary screen (AID 1181); details: higher = more signal;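 further: score merges 667 nm emission and signal to noise over triplicate slides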
[11] = test system: XIP peptide (Xip251-270) binding; test: XIP fragment 251-270 binding compounds – biochemical, small-molecule microarray, fluorescence 635/667 nm, 0.1 µg/mL protein, primary screen (AID 1182); details: fluorescent protein binding, 635 nm, higher = more signal, called active from +8 up or from −8 down
XIP peptide (Xip251-270) = test: compounds binding XIP fragment 251-270 – biochemical, small-molecule microarray, fluorescence 635/667 nm, 0.5 µg/mL protein, primary screen (AID 1183); details: fluorescence 635 nm, higher = more signal
[12] = blood-stage malaria parasite viability loss – strain 3D7, DAPI fluorescence, 100 nL, primary screen (AID 1184);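 further: parasites grown inside human red blood cells in medium with human serum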; details: P. falciparum 3D7 growth, 3 d, higher = more signal
[13] = target: Homeobox protein Hox-A13 (Mus musculus) (UniProt Q62424); test: disruptors of Hoxa13 oligonucleotide interaction – biochemical, fluorescence polarization, labeled oligonucleotide, primary screen (AID 1185); details: Hoxa13:DNA binding, 15 min, higher = more signal, called active from +8 up or from −8 down
[14] = blockers of DNA damage checkpoint Chk1 activation – imaging, HeLa, hydroxyurea, phospho-Chk1 antibody, percent positive cells, primary screen (AID 1186); details: hydroxyurea-induced phospho-Chk1 immunofluorescence imaging, higher = more signal
[15] = blockers of DNA damage checkpoint Chk1 activation – imaging, HeLa, hydroxyurea, phospho-Chk1 nuclear intensity, primary screen (AID 1187); details: hydroxyurea-induced phospho-Chk1 immunofluorescence imaging, higher = more signal

Chain of E3 ubiquitin-protein ligase XIAP (Homo sapiens) (P98170 whole entry, looked up, the tested form may be a part): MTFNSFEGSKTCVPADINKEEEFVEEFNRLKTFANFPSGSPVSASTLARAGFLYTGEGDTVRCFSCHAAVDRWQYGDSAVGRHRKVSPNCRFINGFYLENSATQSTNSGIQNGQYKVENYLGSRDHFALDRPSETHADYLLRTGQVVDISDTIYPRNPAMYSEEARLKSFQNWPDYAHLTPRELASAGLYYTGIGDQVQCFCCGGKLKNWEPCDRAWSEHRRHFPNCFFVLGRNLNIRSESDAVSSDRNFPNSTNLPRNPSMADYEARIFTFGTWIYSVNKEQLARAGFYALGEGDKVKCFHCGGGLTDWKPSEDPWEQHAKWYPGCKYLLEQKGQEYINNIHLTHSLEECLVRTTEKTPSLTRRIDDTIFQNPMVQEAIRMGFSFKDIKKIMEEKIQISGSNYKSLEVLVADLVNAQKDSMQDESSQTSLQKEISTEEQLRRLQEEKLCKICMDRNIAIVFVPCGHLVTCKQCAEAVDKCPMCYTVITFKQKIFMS
Chain of Homeobox protein Hox-A13 (Mus musculus) (Q62424 whole entry, looked up): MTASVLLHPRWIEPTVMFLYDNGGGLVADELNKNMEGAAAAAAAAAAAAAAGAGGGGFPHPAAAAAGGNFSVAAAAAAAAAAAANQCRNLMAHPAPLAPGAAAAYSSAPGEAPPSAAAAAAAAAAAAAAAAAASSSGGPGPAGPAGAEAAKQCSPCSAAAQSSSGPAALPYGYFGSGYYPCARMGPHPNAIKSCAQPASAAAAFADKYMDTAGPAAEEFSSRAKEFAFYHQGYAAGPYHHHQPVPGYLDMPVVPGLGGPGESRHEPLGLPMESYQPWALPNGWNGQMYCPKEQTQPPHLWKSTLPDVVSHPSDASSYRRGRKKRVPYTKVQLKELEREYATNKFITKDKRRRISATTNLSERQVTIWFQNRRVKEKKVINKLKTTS
Chain of Dihydroorotate dehydrogenase (quinone), mitochondrial (Plasmodium falciparum (isolate 3D7)) (Q08210 whole entry, looked up): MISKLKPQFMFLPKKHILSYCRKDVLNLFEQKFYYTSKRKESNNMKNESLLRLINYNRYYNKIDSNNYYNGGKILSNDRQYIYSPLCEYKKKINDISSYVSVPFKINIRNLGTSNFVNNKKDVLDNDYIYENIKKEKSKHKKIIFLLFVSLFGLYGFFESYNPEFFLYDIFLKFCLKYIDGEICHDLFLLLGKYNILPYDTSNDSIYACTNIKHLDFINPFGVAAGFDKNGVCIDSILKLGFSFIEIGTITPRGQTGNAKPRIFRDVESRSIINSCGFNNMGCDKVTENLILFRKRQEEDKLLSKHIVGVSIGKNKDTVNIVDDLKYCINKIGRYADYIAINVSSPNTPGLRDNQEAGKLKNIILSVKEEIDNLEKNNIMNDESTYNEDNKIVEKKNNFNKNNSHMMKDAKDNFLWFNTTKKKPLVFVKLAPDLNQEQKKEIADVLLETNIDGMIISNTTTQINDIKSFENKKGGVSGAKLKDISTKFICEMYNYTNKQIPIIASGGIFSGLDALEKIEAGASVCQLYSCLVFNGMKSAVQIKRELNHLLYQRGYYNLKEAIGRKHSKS

Structure (SMILES)	z-score [1]	z-score [2]	z-score [3]	composite z-score [4]	z-score [5]	z-score [6]	z-score [7]	z-score [8]	z-score [9]	composite z-score [10]	composite z-score [11]	composite z-score (XIP peptide (Xip251-270))	z-score [12]	z-score [13]	z-score [14]	z-score [15]
O=C(NCC(F)(F)F)[C@@H]1c2ccccc2C(=O)N(Cc2ccccc2Cl)[C@H]1c1ccc(CO)cc1	0.519	-0.331 (inactive)	0.403 (inactive)	-0.731 (inactive)	0.277 (inactive)	-0.562 (inactive)	0.113 (inactive)	0.183 (inactive)	0.641	0.282	0.0987 (inactive)	0.0561	-0.472	-2.37 (inactive)	0.178 (inactive)	0.449 (inactive)
CCCN1C(=O)[C@@]2(CCS(=O)(=O)c3ccccc3)N=C(c3ccc(OCCCO)cc3)O[C@H]2c2ccccc21	-0.561	1.27 (inactive)	-1.03 (inactive)	2.02 (inactive)	0.469 (inactive)	1.56 (inactive)	0.861 (inactive)	0.163 (inactive)	-2.15	-0.072	0.261 (inactive)	0.678	-2.56	-3.2 (inactive)	0.128 (inactive)	0.371 (inactive)
Cc1cc(C)c(C(O)C2C=CC3C(=O)N(C)C(=O)C3N2N2CCCCC2)c(C)c1 (configuration not stated)	0.0632	0.361 (inactive)	-1.09 (inactive)	-0.416 (inactive)	0.875 (inactive)	-0.136 (inactive)	-0.894 (inactive)	-0.435 (inactive)	-1.02	0.305	0.0255 (inactive)	0.849	1.09	-3.3 (inactive)	-0.514 (inactive)	-0.224 (inactive)
CCCCCCc1nc(-c2cc(C)c(OC)c(C)c2)cc2c1[Si](C(C)C)(C(C)C)O[C@H]2c1ccccc1	0.0796	0.54 (inactive)	0.0808 (inactive)	-0.292 (inactive)	-0.334 (inactive)	0.315 (inactive)	0.609 (inactive)	0.228 (inactive)	0.219	-0.244	-0.408 (inactive)	-0.461	-0.753	-1.91 (inactive)	0.0883 (inactive)	-0.242 (inactive)
C=C(C)[C@@H]1CC=C(C(O)C2C=CC3C(=O)NC(=O)C3N2Nc2ccccn2)CC1 (some centres not stated)	-1.3	-0.252 (inactive)	-1.48 (inactive)	0.291 (inactive)	1.99 (inactive)	-0.0819 (inactive)	-0.575 (inactive)	-0.339 (inactive)	-2.2	0.287	0.745 (inactive)	0.718	0.982	-3.65 (inactive)	0.129 (inactive)	-0.126 (inactive)
C#CCCCON=C1C[C@@H](O)[C@@H](O)[C@@H]2[C@@H]3C(=O)N(Cc4ccc5c(c4)OCO5)C(=O)[C@@H]3CC[C@H]12	0.168	0.0943 (inactive)	-0.255 (inactive)	-0.338 (inactive)	-0.708 (inactive)	0.162 (inactive)	0.483 (inactive)	0.961 (inactive)	0.126	-0.127	0.892 (inactive)	0.783	0.594	-0.469 (inactive)		
COCCOC(=O)N1C(=O)[C@@]2(c3cc(C#CC4=CCCCC4)ccc31)[C@H](C(=O)NC[C@H](O)c1ccccc1)[C@H]1C(=O)O[C@H](c3ccccc3)[C@H](c3ccccc3)N1[C@@H]2c1ccccc1OCCO	-1.57	1.76 (inactive)	-4.83 (inactive)	0.271 (inactive)	3.52 (inactive)	2.69 (inactive)	-0.504 (inactive)	-0.542 (inactive)	-4.64	0.175	0.51 (inactive)	0.681	-2.02	1.22 (inactive)	0.443 (inactive)	0.384 (inactive)
CC(=O)NCCCC[C@@H]1NC(=O)[C@@H]2C[C@H](C(=O)NCc3ccc(F)cc3)[C@H](c3cccc(OCCO)c3)N2C1=O	-0.352	0.473 (inactive)	0.0366 (inactive)	-0.79 (inactive)	0.298 (inactive)	0.625 (inactive)	-0.34 (inactive)	-0.17 (inactive)	0.168	-0.335	0.356 (inactive)	0.117	0.447	-4.11 (inactive)	0.676 (inactive)	0.312 (inactive)
CC1=C([C@H](O)CCc2ccccc2)[C@H](CO)[C@@H]2C(=O)N(Cc3ccccc3)C(=O)[C@@H]2C1	0.325	-3.02 (inactive)	0.169 (inactive)	-1.68 (inactive)	0.0694 (inactive)	0.0743 (inactive)	1.6 (inactive)	0.204 (inactive)	0.308	0.201	-0.241 (inactive)	-0.0644	-0.793	-4.92 (inactive)	-0.698 (inactive)	-0.835 (inactive)
CCOC(=O)C[C@H]1[C@H](OC(=O)c2ccccc2-c2ccccc2)[C@@H](NC(=O)c2ccc(-c3ccccc3)cc2)c2cc(OCCCO)ccc2N1C(=O)Cc1ccc(OC)cc1	-0.235	-0.034 (inactive)	-0.0275 (inactive)	-1.29 (inactive)	0.2 (inactive)	-0.28 (inactive)	-0.489 (inactive)	-0.628 (inactive)	0.364	-0.16	0.617 (inactive)	0.222	0.561	-2.32 (inactive)	0.663 (inactive)	0.241 (inactive)
COc1ccc([C@H]2C[C@H]3C(Br)=C[C@]2(OC)C(=O)[C@]32CO2)cc1	0.531	-3.26 (inactive)	-0.677 (inactive)	-0.314 (inactive)	0.662 (inactive)	-0.173 (inactive)	0.238 (inactive)	0.205 (inactive)	-0.139	-0.0599	0.288 (inactive)	0.261	0.755	-1.48 (inactive)	-0.445 (inactive)	-0.0049 (inactive)
COCCOC(=O)N1C(=O)[C@@]2(c3cc(C#CCCO)ccc31)[C@H](c1ccc(O)cc1)N1[C@H](c3ccccc3)[C@H](c3ccccc3)OC(=O)[C@H]1[C@@H]2C(=O)Nc1nc2ccccc2s1	0.484	-0.297 (inactive)	-0.617 (inactive)	0.864 (inactive)	0.485 (inactive)	0.39 (inactive)	0.438 (inactive)	-0.619 (inactive)	0.179	0.267	0.449 (inactive)	0.635	-1.04	-1.98 (inactive)	-0.534 (inactive)	-0.733 (inactive)
CC[C@@H]1C=C(C(=O)O)[C@H](c2ccccc2)N1S(=O)(=O)c1ccc([N+](=O)[O-])cc1	0.244	0.736 (inactive)	-0.253 (inactive)	0.264 (inactive)	-0.461 (inactive)	-0.1 (inactive)	-2.44 (inactive)	-1.84 (inactive)	0.0416	0.101	-0.0477 (inactive)	0.729	-1.01	-3.73 (inactive)	-0.0036 (inactive)	-0.3 (inactive)
CC(C)(C)OC(=O)CC[C@]1(C(=O)N2CCCCC2)N=C(c2ccc(OCCCO)cc2)O[C@H]1c1ccccc1	-0.302	-1.05 (inactive)	-1.37 (inactive)	-0.892 (inactive)	0.0937 (inactive)	-0.374 (inactive)	0.627 (inactive)	0.837 (inactive)	-0.128	0.354	1.24 (inactive)	0.814	-2.31	-4.83 (inactive)	-0.478 (inactive)	-0.787 (inactive)
CC(=O)NCCCC[C@@H]1NC(=O)[C@H]2C[C@@H](C(=O)NCCCCCCN(C)C)[C@@H](c3ccc(O)cc3)N2C1=O	-0.666	-0.191 (inactive)	-1.56 (inactive)	-0.231 (inactive)	-0.0059 (inactive)	-0.0236 (inactive)	-1.04 (inactive)	-1.53 (inactive)	-1.28	0.217	1.76 (inactive)	0.832	-1.01	-1.9 (inactive)	0.0655 (inactive)	0.0377 (inactive)
N#Cc1ccc(NN2C(C(O)CCc3ccccc3)C=CC3C(=O)N(c4ccccc4)C(=O)C32)cc1 (configuration not stated)	-0.618	-0.333 (inactive)	-0.611 (inactive)	-2.09 (inactive)	1.01 (inactive)	-1.97 (inactive)	0.143 (inactive)	0.7 (inactive)	-0.152	-0.127	1.15 (inactive)	-0.279	0.484	-4.3 (inactive)	-0.13 (inactive)	-0.424 (inactive)
COCCOC(=O)N1C(=O)[C@@]2(c3cc(C#CCCO)ccc31)[C@H](c1ccc(OCCO)cc1)N1[C@H](c3ccccc3)[C@H](c3ccccc3)OC(=O)[C@H]1[C@@H]2C(=O)NC[C@H](O)c1ccccc1	0.542	1.64 (inactive)	-0.149 (inactive)	1.06 (inactive)	1.39 (inactive)	2.33 (inactive)	0.0733 (inactive)	-0.534 (inactive)	0.471	0.106	0.405 (inactive)	0.765	-2.1	-1.24 (inactive)	-0.234 (inactive)	-0.341 (inactive)
C[C@H]1C2[C@H](Cc3ccccc3)NC(=O)[C@]23C(=O)N[C@H](Cc2ccccc2)C(=O)N[C@@H](Cc2ccccc2)C(=O)NC/C=C\C/C=C/C3[C@@H]2O[C@]12C (some centres not stated)	-0.204	-1.79 (inactive)	1.03 (inactive)	-0.427 (inactive)	-0.234 (inactive)	-0.617 (inactive)	1.73 (inactive)	0.9 (inactive)	0.724	0.306	-0.157 (inactive)	-0.564	-0.873	-7.06 (inactive)	0.531 (inactive)	0.375 (inactive)
C=CCOC(=O)[C@@H]1[C@H]2C(=O)O[C@H](c3ccccc3)[C@H](c3ccccc3)N2[C@H](c2ccc(OCCOC(=O)[C@H]3C[C@H]4C(=O)N[C@@H](CCCCNC(C)=O)C(=O)N4[C@H]3c3ccc(O)cc3)cc2)[C@@]12C(=O)Nc1ccc(I)cc12	-0.0657	1.87 (inactive)	-0.967 (inactive)	0.626 (inactive)	2.56 (inactive)	2.34 (inactive)	-0.0715 (inactive)	-0.649 (inactive)	-0.145	-0.0566	0.393 (inactive)	0.566	-1.78	0.32 (inactive)	0.293 (inactive)	-0.568 (inactive)
